Compound activity as filed in PubChem.
Hits are enriched below; roughly 19% of the tested compounds scored in any of these assays.
HT1080NT lethal – kills 2HG-producing HT-1080-NT fibrosarcoma cells; HT-1080-NT fibrosarcoma viability, CellTiter-Glo ATP luminescence, 48 h; Potency, µM (top dose mostly 46.1 µM), without a hit: at the highest dose activity, negative = less viability, hits mostly cytotoxic; hit rate 1.6% among 360,000; AID 686970;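 note: NT is the 2HG producing partner of a matched IDH1 knockdown line; potency is the fitted concentration of half-maximal effect; 0% = DMSO-treated cells and -100% = media-only wells without cells; nearly all actives have a fitted effect of over 55% in size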
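HT-1080-NT; 750 cells/well; 5% FBS RPMI; 48 h compound, 37 degrees C; CellTiter-Glo luminescence; curve fitting and curve-class assignment.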
TDP1 cell CPT – DT40-hTDP1 cell growth loss with CPT; hit rate 12% among 420,000; Potency, µM (titrated, usually from 46.2 µM), for the others: top-dose activity change, negative = growth inhibition, hits mostly inhibitors; chicken DT40 Tdp1-/-;hTDP1 cells + 20 nM CPT, ATP luminescence, 48 h; note: potency is the fitted concentration of half-maximal effect; nearly all actives have a fitted effect of over 55% in size
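Chicken DT40 Tdp1-/- cells complemented with human TDP1, 400 cells/well, exposed to compounds plus 20 nM camptothecin for at least 48 h at 37 C; viability read as ATP content by CellTiter-Glo luminescence.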
DT40 TDP1 no CPT – qHTS for Inhibitors of human tyrosyl-DNA phosphodiesterase 1 (TDP1): qHTS in cells in absence of CPT; DT40 Tdp1-/- hTDP1 cells, no CPT, ATP luminescence, 48 h; Potency, µM (doses to about 46.2 µM), for inactives: top-dose activity change, negative = growth inhibition, usual class: inhibitors; hit rate 15% among 420,000; AID 686978, 2013; note: potency is the fitted concentration of half-maximal effect; nearly all actives have a fitted effect of over 55% in size
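Readout: luminescence from CellTiter-Glo after 30 min in the dark at RT. Cells: DT40 Tdp1-/- with stable hTDP1, 400/well. Exposure: compounds alone, ≥48 hr, 37 °C.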
IL1B secr inh – blocks inflammasome-driven IL-1 beta release; THP-1 LPS/ATP IL-1B secretion, AlphaLISA, 16 h; hits give low values; activity change, % at 57.5 µM; hit rate 4.7% among 360,000; AID 743279; in the data active = activity change below about -50%; inconclusive = mostly about -30% to -49%
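THP-1 cells pretreated 1 hr with compounds (up to 57.5 uM final), then stimulated with LPS (250 ng/mL final) plus ATP (1.25 mM final); secreted IL-1B measured by AlphaLISA after 16 hr, decreased signal indicating inhibition.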
HT1080 IDH1KD tx – HT-1080 IDH1 knockdown cell toxicity (counter line). AID 686971. Potency, µM (top dose mostly 46.1 µM), without a hit: top-dose activity, negative = toxicity, actives largely listed as cytotoxic. HT-1080 IDH1 knockdown viability, ATP luminescence, 48 h. hit rate 2% among 360,000;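 note: potency is the fitted concentration of half-maximal effect; 0% = DMSO wells and -100% = cell-free medium wells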
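Using the IDH1-knockdown HT-1080 line run in the same batch and compound series as the NT line, viability after 48 h at 37 °C was determined by CellTiter-Glo luminescence and expressed as % activity.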
* hit, by the source's call; u = inconclusive; x = no result shown; [ ] = another dose, or the depositor's remark. Unless noted, calls come from the whole dose curve; as a rule, active = well fitted curve in the direction sought with a large enough effect; inconclusive = small, poorly fitted or top-dose-only effect, or another doubt; inactive = no such curve, though single readings can be large; an effect the other way counts as inactive or inconclusive. Unless noted, % is set by controls: 0 for no effect and ±100 for the full control effect.

SMILES	HT1080NT lethal	TDP1 cell CPT	DT40 TDP1 no CPT	IL1B secr inh	HT1080 IDH1KD tx
CCCCC(CC)CNC(=O)Cn1c(=O)[nH]c2ccsc2c1=O (configuration not stated)	6%	0%	-4%	-9	3%
O=C(CN1CCN(S(=O)(=O)c2ccc(F)cc2)CC1)Nc1cc(C(F)(F)F)ccc1Cl	-3%	21µM*	u	-18	-5%
CCOc1ccc(NC(=O)CSc2nnc(C)n2C2CC2)cc1S(=O)(=O)N1CCCC1	1%	-16%	3%	11	0%
O=C1CCC(C(=O)N(CCO)Cc2ccccc2)CN1CCc1cccc(F)c1 (configuration not stated)	3%	4%	-25%	-8	4%
CCC1(C)NC(=O)N(CC(=O)N2N=C(c3ccccc3)CC2c2ccc(OC)cc2)C1=O (configuration not stated)	-1%	11%	-9%	-2	-8%
CCN(CC)CCCCN1c2ccccc2Sc2ccccc21	18µM*	21µM*	21µM*	-70*	23µM*
CCOC(=O)C1CCN(C(=O)CCc2c(C)nc3c(-c4ccc(F)cc4)c(C)nn3c2C)CC1	-1%	8.2µM*	u	9	10%
O=C(Cc1ccccc1)N1CCCC1c1ccccc1 (configuration not stated)	1%	16µM*	u	32	1%
CCCCOc1ccc(/C=C/C(=O)NC2=Nc3ccccc3NC(C)=C2C(=O)OCC)cc1OC	-24%	u	u	16	-20%
O=S(=O)(c1ccc(Br)cc1Cl)N1CCCN(c2ccc(C(F)(F)F)cn2)CC1	-7%	u	u	-22	-2%
COc1ccc2c(CN(C)c3ccccc3)cc(=O)oc2c1	-2%	29µM*	u	-3	-1%
Cc1cc(C)c(NS(=O)(=O)c2ccc(-c3cnc(C4CC4)o3)cc2)c(C)c1	x	0.58µM*	0.018µM*	x	x
COc1ccc(/C=C(/C#N)C(=O)Nc2cccc([N+](=O)[O-])c2)cc1C(=O)O	0%	-1%	-19%	34	-1%
O=C(NNc1c(F)c(F)cc(F)c1F)c1ccc(Cl)nc1	5%	8%	-13%	32	2%
Oc1cccc(NC(=S)N=Nc2c(O)[nH]c3ccccc23)c1	u	u	13µM*	14	u
CCOc1ccc(OCC)c(NC(=O)c2nnn(CC(=O)Nc3cc(C)cc(C)c3)c2N)c1	u	-23%	-25%	-14	21µM*
C[C@H](NC(=O)[C@@H]1CCCN1C(=O)OC(C)(C)C)c1ccccc1	14%	12%	6%	16	2%
O=C(c1cnn2c1NC(=C1CC1)C=C2C(F)F)N1CCc2ccccc21	x	11µM*	11µM*	x	x
CCCCC(=O)N(C)c1c(CC)nc2c(OCCOc3ccc(F)cc3)cccn12	-2%	15µM*	18µM*	-23	-12%
COc1ccc(C(=O)Nc2ccccc2N2CCOCC2)cc1Br	11%	u	u	-20	7%
COc1ccccc1N1CCN(c2ccc(-c3nc(-c4ccccc4C)no3)cc2[N+](=O)[O-])CC1	x	0%	10%	x	x
CCOc1cc(CNCCCN2CCOCC2)cc(Cl)c1OCC(=O)NC(C)(C)C	-27%	u	u	-24	-14%
CCOC(=O)C1=C(CC)Nc2ccccc2N=C1NC(=O)c1ccc(C)c(S(=O)(=O)N2CCOCC2)c1	-2%	16µM*	u	-10	6%
COc1ccccc1CC(=O)N1CCN(c2cccc(C(F)(F)F)c2)CC1	u	23µM*	13µM*	-5	-16%
COCCCNc1nc2c(c(=O)n(C)c(=O)n2C)n1Cc1cccc(OC)c1	-20%	18µM*	10µM*	-4	-13%
SMILES	HT1080NT lethal	TDP1 cell CPT	DT40 TDP1 no CPT	IL1B secr inh	HT1080 IDH1KD tx
CCCCCCCCCC[n+]1cccc(C(=O)N(CC)CC)c1	-15%	8.2µM*	2.9µM*	-23	0%
CCn1c(=S)sc2c(=O)[nH]c(SCC(=O)Nc3cc(OC)ccc3OC)nc21	-19%	-17%	25%	40	-11%
COc1ccc(O)c(-c2cc(-c3cccs3)[nH]n2)c1	u	15µM*	u	0	u
COc1cc2nc(NC3CCN(C)CC3)nc(N3CCCN(C)CC3)c2cc1OC	9%	u	u	x	-3%
COc1ccc(NC(=O)Cn2nnc(-c3ccccc3)c2COc2ccc(C(C)=O)cc2)cn1	12%	-30%	u	-5	11%
Clc1ccc(-c2nnc(Sc3nc4ccccc4o3)c3ccccc23)cc1	11µM*	u	16µM*	-104*	11µM*
O=C(O)c1cc2nc(-c3ccccc3)cc(-c3ccccc3)n2n1	-14%	2%	12%	48	u
O=C(O)/C=C1\CCCc2ccccc2C1O (configuration not stated)	17%	-11%	-3%	21	11%
CCN(CC)c1ccc(NC(=O)Cn2c(C(C)NC(=O)c3ccc(C)cc3)nc3ccccc32)cc1 (configuration not stated)	-6%	10%	-7%	4	15%
Cc1ccc(C(=O)N2CCc3cc(CNC(=O)CSc4ccccc4)ccc32)cc1	x	15µM*	15µM*	x	x
CCN(CC)S(=O)(=O)c1cccc2cc(C(=O)O)c(O)cc12	-5%	-12%	-12%	-1	1%
COc1ccc(NC(=O)Cn2nnc(-c3ccccc3)c2COc2ccc3ccccc3c2)cn1	u	21µM*	23µM*	-10	u
Cc1cc(CN2CCN(CC(=O)Nc3cc(C(F)(F)F)ccc3-n3cncn3)CC2)no1	0%	u	u	5	-2%
COc1ccc(Br)cc1CN(C)CC(=O)Nc1cccc(S(N)(=O)=O)c1	-5%	1%	-28%	17	5%
CC(C)c1ccc(-c2noc(SCC(=O)N3CCCCC3C)n2)cc1 (configuration not stated)	x	u	15µM*	x	x
COC(=O)CSc1nc2[nH]ncc2c(=O)[nH]1	19%	-10%	-1%	29	15%
Cc1ccc(-c2nc(-c3ccncc3)no2)cc1Cl	7%	7%	-4%	9	18%
Cn1cc(C(C[N+](=O)[O-])c2ccccc2)c2ccccc21 (configuration not stated)	u	u	u	52	u
COc1ccc(/C=C/C(=O)OC(C)CN2CCCCC2)cc1 (configuration not stated)	4%	-23%	0%	-18	8%
Cc1csc(NC(=O)c2cc([N+](=O)[O-])cc([N+](=O)[O-])c2)n1	1%	u	23µM*	12	-3%
